From PubChem BioAssay
Cruzain noTriton: inhibitors of Trypanosoma cruzi cruzain without detergent; AID 1476; Potency, µM, usual class: inhibitors; purified cruzain, Z-FR-AMC fluorescence, no detergent; P25779; 200,000 tested, 2.3% active; note: nearly all actives have a fitted effect of over 40% in size
Target sequence (P25779 123-467 limits assumed): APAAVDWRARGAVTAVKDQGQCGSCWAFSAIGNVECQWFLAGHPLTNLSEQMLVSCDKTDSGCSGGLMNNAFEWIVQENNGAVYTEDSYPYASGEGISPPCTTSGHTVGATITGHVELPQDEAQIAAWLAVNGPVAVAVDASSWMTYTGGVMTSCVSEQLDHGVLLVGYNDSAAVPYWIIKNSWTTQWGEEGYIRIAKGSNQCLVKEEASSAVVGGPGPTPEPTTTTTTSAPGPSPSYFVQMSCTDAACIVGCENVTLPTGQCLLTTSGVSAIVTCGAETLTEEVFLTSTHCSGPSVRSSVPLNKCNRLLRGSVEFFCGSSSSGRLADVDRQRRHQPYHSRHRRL
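Purified cruzain at 1.5 nM, pre-incubated 15 min with compound at room temperature in 100 mM sodium acetate pH 5.5, 5 mM DTT, 0.00005% Triton X-100. Reaction started with 2 uM Z-FR-AMC; AMC fluorescence increase over 60 s gives rate.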
Cruzain inh Det: cruzain (T. cruzi) inhibition with detergent; P25779; purified cruzain, Z-FR-AMC fluorescence, 0.01% Triton; Potency, µM, usual class: inhibitors; 200,000 tested, 0.43% active; note: nearly all actives have a fitted effect of over 40% in size
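Z-FR-AMC hydrolysis (2 uM substrate) by cruzain (1.5 nM) monitored kinetically at ex 360/em 450 nm after 15 min room-temperature compound exposure; 0.01% Triton X-100, pH 5.5, 5 mM DTT.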
Of the large screens only hits and unclear results are named; the others gave an inactive call. Sampled rows, rich in hits. Any-hit rate of the full collection: about 2.6%. Calls come from the whole dose curve; as a rule, active = well fitted curve in the direction sought with a large enough effect; inconclusive = small, poorly fitted or top-dose-only effect, or another doubt; inactive = no such curve, though single readings can be large; an effect the other way counts as inactive or inconclusive.

CC1(C)CC2CC(C)(CN2S(=O)(=O)c2ccc(C(=O)Nc3ccc(S(=O)(=O)N4CCOCC4)cc3)cc2)C1 (stereo not drawn)	none
C=C(C)Cn1c(SCC(=O)N/N=C/c2c(O)ccc3ccccc23)nc2ccccc2c1=O	Cruzain noTriton 15.8µM
Cc1ccc(OCCn2nnc3sc4c(c3c2=O)CCC(C)C4)cc1 (stereo not drawn)	none
COc1ccc(OC)c(/C=N/NC(=O)CC2C(=O)NN=C2C)c1 (stereo not drawn)	Cruzain noTriton 32µM
CCOC(=O)C1(C)C=C(Nc2ccc(OC)cc2)C(=O)N1c1ccc(OC)cc1 (stereo not drawn)	Cruzain noTriton 16µM
Cc1cccc(CNc2nc(-c3ccoc3)nc3ccccc23)c1	Cruzain noTriton inconclusive
CCC(=O)Nc1nnc(SCC(=O)N2c3ccccc3CC2C)s1 (stereo not drawn)	Cruzain noTriton 12.6µM, Cruzain inh Det 3.55µM
COc1cccc(-c2nc(NCc3ccccc3OC)c3ccccc3n2)c1	none
CC(C)N(Cc1ccccc1)C(=O)C1CCCN(c2ncnc3onc(-c4ccc(F)cc4)c23)C1 (stereo not drawn)	none
O=S(=O)(c1cccc(Cl)c1)c1nnn2c1nc(NC1CCCC1)c1sccc12	none
c1ccc(CC2CCN(c3nc4ccccc4n4nnnc34)CC2)cc1	Cruzain noTriton 25.1µM
COC(=O)c1ccc(NC(=O)CSc2nnc(COc3ccc4c(c3)CCCC4)o2)cc1	Cruzain noTriton 10µM
c1cc2cn[nH]c2cc1NC1CCCCCC1	none
Cc1ccccc1OCC(=O)N/N=C/c1cccc(Oc2ccc([N+](=O)[O-])cc2[N+](=O)[O-])c1	Cruzain noTriton inconclusive
COCCCn1c(=O)c2sccc2n2c(CCCC(=O)Nc3cccc(C(F)(F)F)c3)nnc12	Cruzain noTriton inconclusive
C(=N\Nc1nc2ccccc2s1)/c1ccc2c(c1)OCO2	none
Cc1nc(NC(=O)c2ccccc2)sc1-c1csc(Nc2cccc(F)c2)n1	Cruzain noTriton inconclusive
Cc1ccc(Cl)cc1N1CCN(S(=O)(=O)c2ccc3[nH]c4c(c3c2)CCCCC4)CC1	Cruzain noTriton 5.01µM
COc1ccc(/C=N/NC(=O)c2cccc([N+](=O)[O-])c2)cc1OC(=O)c1ccc(C)cc1	none
c1ccc(CNc2nc(-c3ccoc3)nc3ccccc23)cc1	Cruzain noTriton 25.1µM
COc1ccc(N2C(=O)CS(=O)(=O)C23C(=O)N(Cc2ccc(F)cc2)c2ccc(C)cc23)cc1 (stereo not drawn)	Cruzain noTriton 3.2µM
COc1ccc(Nc2nc(C)c3ccccc3n2)cc1	none
CCOc1ccc(C2C(C#N)=C(N)N3C(=C2C#N)Sc2ccccc23)cc1 (stereo not drawn)	Cruzain noTriton inconclusive
Cc1ccc(NC(=S)NC(NC(=O)c2ccco2)C(Cl)(Cl)Cl)cc1 (stereo not drawn)	Cruzain inh Det 4.47µM
COc1ccc(CNC(=O)c2ccc3c(c2)N(Cc2c(F)cccc2Cl)C(=O)CS3)cc1	none
COc1ccc2c(c1)c(=O)c(S(=O)(=O)c1ccc(C)cc1)cn2Cc1ccccc1C	none
CCOc1ccc(-c2cc3nc(C4CCN(C(=O)OC(C)(C)C)CC4)c(C(=O)Nc4c(C)cccc4C)cn3n2)cc1	none
COc1ccc(C2CC(c3ccc4ccccc4c3OC(C)=O)=NN2C(=O)/C=C/c2ccccc2)cc1 (stereo not drawn)	Cruzain noTriton 7.9µM
CCCN(Cc1cccs1)C(=O)Nc1cc(C)cc(C)c1	none
Cc1ccc(OCCCCn2c(CCNC(=O)C(C)(C)C)nc3ccccc32)cc1	Cruzain noTriton inconclusive
O=C(Cn1c(C(=O)N2CCc3ccccc3C2)cc2sccc21)c1ccccc1	Cruzain noTriton 25.1µM
O[C@@H](c1cc(C(F)(F)F)nc2c(Cl)cc(Cl)cc12)C1CCCCN1 (stereo partly drawn)	none
CCOc1ccc(N(CC(=O)NCc2ccc(C)cc2)S(=O)(=O)c2c(C)noc2C)cc1	none
Cc1ccc(C(=O)NC(NC(=S)Nc2ccc(S(N)(=O)=O)cc2)C(Cl)(Cl)Cl)cc1 (stereo not drawn)	none
CC1(C)N=C(N)NC(Nc2cccc(Br)c2)=N1	none
CC(C)(C)c1ccc(C(=O)NC(Cc2c[nH]c3ccccc23)C(=O)OCC(=O)c2ccc(Cl)cc2)cc1 (stereo not drawn)	Cruzain noTriton 25µM
O=C(Cn1c2ccccc2c(=O)c2ccccc21)N/N=C/c1cc([N+](=O)[O-])ccc1N1CCCCCC1	Cruzain noTriton 6.3µM
COc1ccc(OC)c(CCNc2ncnc3onc(C)c23)c1	none
CC1CCN(S(=O)(=O)c2ccc3nc(Nc4cccc(C(F)(F)F)c4)ccc3c2)CC1	Cruzain noTriton inconclusive
CCN(CC)S(=O)(=O)c1ccc(N=Nc2c(C)[nH]n(C(N)=S)c2=O)cc1	none
Cc1ccc(C(=O)OCC(=O)c2c[nH]c3ccccc23)cc1	Cruzain noTriton inconclusive
